Values joined by “and” are separate entries in the source; they are usually repeats but may differ in a detail not shown here. Equal values may be shown once. The panel holds about 79,000 compounds, 15% with a hit somewhere; the sample as a whole holds those more often. Values without a mark were called inactive. Active and inactive are the calls of the source. Cut-off read from the data, not from the text of the source: active = growth inhibition above about 70%; inactive = the rest.

This experiment is described as follows: NCI Yeast Anticancer Drug Screen. Data for the mlh1 rad18 strain (AID 175). The settings on record: S. cerevisiae mlh1 rad18 strain growth inhibition, stronger effect = higher value; at 50.0 µM unless noted. The method, boiled down:
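Vehicle-treated cultures served as the reference for growth inhibition in a yeast strain carrying DNA damage repair alterations exposed to each compound.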
Turning to `CCOC(=O)Nc1ccccc1OCC`, the growth inhibition is -3.45%.
As for `ClC(Cl)(Cl)c1ncnc2nc[nH]c12`, the growth inhibition is 13.3%.
The figure for `CNC(=S)NCOCCOC(C)=O` is 3.45%; for `NC(Cc1cc(Br)c(Oc2ccc(O)cc2)c(Br)c1)C(=O)O` (centres undefined) it is 20.9%; for `O=[N+]([O-])c1ccc(S(=O)(=O)O)cc1` it is 43.1%.
Then `CCCSc1nc(C(=O)O)cc(=O)[nH]1`, with -8.15%; and `CC(=O)N(C)c1ccccc1`, with -7.55%; and `O=C(O)c1cc([N+](=O)[O-])c(O)c2ccccc12`, with 21.8%.
Then `COC(=O)C1=C2C3(O)CC4CC5C3CCC(C)N5C24C2CCCC(OC)C2C1OC(=O)c1ccccc1` (centres undefined), with 24.1%; and `CCCC(=O)OCC1OC(n2cc(F)c(=O)[nH]c2=O)CC1OC(=O)CCC` (centres undefined), with 10.2%.
As to `O=[N+]([O-])c1cccc(Br)c1`, the growth inhibition was 5.75%.
The figure for `COC(=O)/C=C(/Sc1nc(Cl)c(Cl)nc1N)C(=O)OC` (tested in a mixture with another compound) is -24.6%; for `CC(C)(C)NC(=O)C(Br)c1ccccc1` (centres undefined) it is 16%; for `C=C1CC2C=CC1C2` (centres undefined) it is 2.85%.
In the case of `O=S(=O)(O)c1cc(N=[N+]([O-])c2ccc(N=Nc3ccccc3)cc2S(=O)(=O)O)ccc1/C=C/c1ccc(N=[N+]([O-])c2ccc(N=Nc3ccccc3)cc2S(=O)(=O)O)cc1S(=O)(=O)O`, the growth inhibition is 50.4%.
Consider `CC(C)(C)c1ccc(C(C)(C)C)c(N2C(=O)c3ccc4c5ccc6c7c(ccc(c8ccc(c3c48)C2=O)c75)C(=O)N(c2cc(C(C)(C)C)ccc2C(C)(C)C)C6=O)c1`, for which the growth inhibition was -6.8%.
Then `CO[C@@H]1C2=CC=CC=C[C@H]2n2c(=O)n(-c3ccccc3)c(=O)n21`, with 13.2%; and `Nc1nc(N)c2[nH]cnc2n1`, with -43.9% and 1.2%.
The figure for `CCOC(=O)c1ccc2c(c1)C(=O)c1cc([N+](=O)[O-])ccc1-2` is 23.1%; for `N#CCCOc1ccc(N)cc1` it is 17.6%; for `O=C1NCC2(CCNCC2)N1` it is -70.6%.
The figure for `CCCCc1cc(C(=O)OC/C(C)=N/NC(N)=O)c2ccccc2n1` is 9.45%; for `Nc1cc(C(=O)O)[nH]c(=O)n1` it is -10.3%; for `O=c1c2ccccc2c(=O)n2n1-c1cccc(c1)CSSCc1cccc-2c1` it is -12.8%.
For the compound `O=C(O)COc1ccc(F)cc1F`, the growth inhibition was -16.4%.
As for `Cc1ccc(S(=O)(=O)c2ccccc2)cc1`, the growth inhibition was -43.6% and 16.6%.
Then `CCCCCCCCCCCC(O)C(C)(C)C` (centres undefined), with 10.3%; and `CC1(O)CC(=O)c2c(cc3ccc(-c4c5c(c(O)c6c(O)cccc46)C(=O)CC(C)(O)C5)c(O)c3c2O)C1` (centres undefined), with 9.95%; and `N#C/C(=C\c1ccc(Cl)cc1Cl)C(=O)N/N=C/c1ccc(Cl)cc1Cl`, with 23.6%.
Take `O=C1C2CCC2C(=O)N1c1ccc2ccccc2c1` (centres undefined): the growth inhibition was 6.75%.
The figure for `Cc1cc(O)c(C)cc1O` is 21.6%; for `C[N+](C)(CCCCCCCCCC[N+](C)(C)CC(=O)c1ccccc1)CC(=O)c1ccccc1` it is 18.1%.
The figure for `CCCCN1C(=O)NC(Cc2ccccc2)C1=O` (centres undefined) is -12.5%; for `CCCCCCCCCCCC[N+](C)(C)C(C)Cc1ccccc1` (centres undefined) it is 99.3% (active); for `O=S(=O)(O)c1cc(O)c(S(=O)(=O)O)cc1O` it is -8.6%.
Turning to `CC(C)CC1N=C(NN=C(CCl)CCl)OP1(=O)NCCCCCCNP1(=O)OC(NN=C(CCl)CCl)=NC1CC(C)C` (centres undefined), the growth inhibition was 37.6%.
Then `O=C1CC2c3ccccc3CCN2C2=C1CCC2` (centres undefined), with 18.7%; and `O=Nc1c(S(=O)(=O)O)cc2cc(S(=O)(=O)O)ccc2c1O`, with 30.4%; and `Cc1ccc(S(=O)(=O)NC(CCC(=O)N2CCOCC2)C(=O)O)cc1` (centres undefined), with 8.6%.

The record behind these values is PubChem BioAssay (NCI).
